Publication PMC5540273 (PLoS ONE, 2017)

How the values were obtained:
Settings in all cases: concentration: 1 μM, replicates: in singlicate; n = 1
MET = test system: MET
MINK = test system: T1, MINK
T1 construct: gene MINK1

MKK7 = test system: MKK7
MKNK1 = test system: MKNK1
MKNK2 = test system: MKNK2
MLCK = test system: T2, MLCK
T2 construct: gene MYLK3

MLK1 = test system: T3, MLK1
T3 construct: gene MAP3K9

MLK2 = test system: MLK2
MLK3 = test system: MLK3
MRCKA = test system: MRCKA
MRCKB = test system: T4, MRCKB
T4 construct: gene CDC42BPB

MST1R = test system: MST1R
MST1 = test system: T5, MST1
T5 construct: gene STK4

MST2 = test system: T6, MST2
T6 construct: gene STK3

MST3 = test system: T7, MST3
T7 construct: gene STK24

MST4 = test system: MST4
MTOR = test system: MTOR
MUSK = test system: MUSK
MYLK2 = test system: MYLK2
MYLK4 = test system: MYLK4
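Further: KINOMEscan kinase panel screen.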

Row | Compound | %Inh (MET) | %Inh (MINK) | %Inh (MKK7) | %Inh (MKNK1) | %Inh (MKNK2) | %Inh (MLCK) | %Inh (MLK1) | %Inh (MLK2) | %Inh (MLK3) | %Inh (MRCKA) | %Inh (MRCKB) | %Inh (MST1R) | %Inh (MST1) | %Inh (MST2) | %Inh (MST3) | %Inh (MST4) | %Inh (MTOR) | %Inh (MUSK) | %Inh (MYLK2) | %Inh (MYLK4)
1 | COc1cc(Nc2nccc(N3CCC(NC(=O)C(C)c4ccc(Cl)cc4)C3)n2)cc(OC)c1OC (stereo not shown) [GSK1379757] | 0% | 0% | 15% | 0% | 16% | 0% | 22% | 0% | 28% | 15% | 0% | 37% | 8% | 5% | 0% | 0% | 36% | 0% | 0% | 0%
2 | COc1cccc(C2=C(Nc3cccc(C(=O)O)c3)C(=O)NC2=O)c1 [SB-390770] | 0% | 7% | 15% | 2% | 0% | 0% | 0% | 47% | 45% | 17% | 18% | 2% | 28% | 25% | 0% | 0% | 29% | 15% | 38% | 0%
3 | COc1cccc(-n2cnc3c(N)ncnc32)c1 [SKF-97416] | 0% | 22% | 30% | 0% | 31% | 5% | 2% | 0% | 0% | 13% | 0% | 5% | 0% | 0% | 6% | 28% | 19% | 5% | 6% | 26%
4 | COc1ccc(CNC(=O)NC2CCN(c3ccnc(Nc4ccc(F)cc4)n3)C2)cc1 (stereo not shown) [GSK1379706] | 0% | 80% | 10% | 0% | 0% | 8% | 0% | 0% | 17% | 16% | 12% | 41% | 0% | 9% | 6% | 0% | 28% | 4% | 6% | 17%
5 | C[C@@H]1CC[C@H](C(=O)NC2CCCCC2)CN1c1cc(-c2ccc3c(N)n[nH]c3c2)nc(N)n1 [GSK2291363] | 0% | 12% | 0% | 12% | 18% | 0% | 4% | 0% | 32% | 15% | 15% | 50% | 12% | 0% | 14% | 0% | 18% | 21% | 11% | 23%
6 | COc1cc(Nc2nccc(N3CCC(NC(=O)C4COc5ccccc5O4)C3)n2)cc(OC)c1OC (stereo not shown) [GSK1379761] | 19% | 0% | 0% | 0% | 31% | 12% | 63% | 4% | 44% | 0% | 0% | 8% | 6% | 0% | 0% | 0% | 34% | 0% | 6% | 0%
7 | O=C(Nc1n[nH]c2cc(-c3ccccc3F)ccc12)C1CC1 [SB-733371] | 0% | 69% | 10% | 0% | 18% | 29% | 0% | 5% | 0% | 0% | 0% | 0% | 1% | 0% | 0% | 0% | 0% | 1% | 90% | 4%
8 | Cc1cc(Nc2nc(-c3cccc(C)n3)nc3ccccc23)ccn1 [GW872411] | 32% | 1% | 0% | 1% | 0% | 0% | 0% | 28% | 0% | 0% | 0% | 0% | 0% | 0% | 0% | 0% | 73% | 9% | 0% | 26%
